According to PubChem BioAssay (NCI):
Compounds without any hit were thinned out: in the full panel of roughly 83,000, 20% have a hit.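 The test compound was applied at a single concentration to cells in 96-well plates for 48 hours, and percent growth was recorded.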 Activity calls are given as the source filed them. How the source made its calls: active means growth percent below 10; inactive means the rest.

Assays:
Experiment in all cases: NCI-60 one-dose screen, 48 h (100 = growth as untreated, 0 = no growth, -100 = all killed)
Settings in all cases: 10 µM unless noted
HCT-15 colon = test system: HCT-15 colon
HT29 colon = test system: HT29 colon
SNB-75 CNS = test system: SNB-75 CNS
SNB-19 CNS = test system: SNB-19 CNS
U251 CNS = test system: U251 CNS
PC-3 prostate = test system: PC-3 prostate
SK-MEL-5 melanoma = test system: SK-MEL-5 melanoma
UACC-62 melanoma = test system: UACC-62 melanoma
LOX IMVI melanoma = test system: LOX IMVI melanoma
SK-MEL-28 melanoma = test system: SK-MEL-28 melanoma
SK-MEL-2 melanoma = test system: SK-MEL-2 melanoma
EKVX NSCLC = test system: EKVX NSCLC
SN12C renal = test system: SN12C renal
UO-31 renal = test system: UO-31 renal
TK-10 renal = test system: TK-10 renal
ACHN renal = test system: ACHN renal
CAKI-1 renal = test system: CAKI-1 renal
A498 renal = test system: A498 renal
CCRF-CEM leukemia = test system: CCRF-CEM leukemia
MOLT-4 leukemia = test system: MOLT-4 leukemia

Measured: growth

O=C(CN1CCN(c2cc3c(cc2F)c(=O)c(C(=O)O)cn3C2CC2)CC1)N/N=C/c1ccncc1
inactive: HCT-15 colon 97.5% | HT29 colon 97.8% | SNB-75 CNS 89.1% | SNB-19 CNS 92.8% | U251 CNS 98.8% | PC-3 prostate 91.7% | SK-MEL-5 melanoma 96.9% | UACC-62 melanoma 95.7% | LOX IMVI melanoma 99.8% | SK-MEL-28 melanoma 106% | SK-MEL-2 melanoma 105% | EKVX NSCLC 98.3% | SN12C renal 106% | UO-31 renal 90.6% | TK-10 renal 91.6% | ACHN renal 99.6% | CAKI-1 renal 93.8% | A498 renal 96.4% | CCRF-CEM leukemia 94% | MOLT-4 leukemia 101%

COc1ccc(-c2oc(=O)ccc2-c2cc(OC)c(OC)c(OC)c2)cc1O
active: HT29 colon 3.93% | SNB-75 CNS -1.81% | CAKI-1 renal -11.6% | A498 renal -1.78% | CCRF-CEM leukemia 4.14%
inactive: HCT-15 colon 27.1% | SNB-19 CNS 22.9% | U251 CNS 22.7% | PC-3 prostate 38.1% | SK-MEL-5 melanoma 12.1% | UACC-62 melanoma 21.1% | LOX IMVI melanoma 44.4% | SK-MEL-28 melanoma 39.3% | SK-MEL-2 melanoma 39.9% | EKVX NSCLC 49.5% | SN12C renal 36.8% | UO-31 renal 21.9% | TK-10 renal 61.6% | ACHN renal 56% | MOLT-4 leukemia 20.5%

Cc1ccc(/C=C/C(=O)c2ccc(NC(=O)CSc3nc4c([nH]3)c(=O)n(C)c(=O)n4C)cc2)c(C)c1
inactive: HCT-15 colon 70.7% | HT29 colon 53.3% | SNB-75 CNS 18.9% | PC-3 prostate 49.3% | SK-MEL-5 melanoma 69.5% | UACC-62 melanoma 69.5% | LOX IMVI melanoma 39.1% | SK-MEL-28 melanoma 62.2% | SK-MEL-2 melanoma 91.9% | EKVX NSCLC 78.1% | SN12C renal 57.1% | UO-31 renal 70.4% | TK-10 renal 83.5% | ACHN renal 38.8% | CAKI-1 renal 48.1% | A498 renal 40.2% | CCRF-CEM leukemia 65.3% | MOLT-4 leukemia 62.1%
active: SNB-19 CNS 0.886% | U251 CNS -67.5%

CCOC(=O)n1cc(-c2nonc2-c2cn(C)c3ccccc23)c2ccccc21
inactive: HCT-15 colon 31.2% | HT29 colon 12.8% | SNB-75 CNS 16.3% | SNB-19 CNS 35.3% | U251 CNS 26.7% | PC-3 prostate 48.1% | SK-MEL-5 melanoma 46.3% | UACC-62 melanoma 30.6% | LOX IMVI melanoma 41.7% | SK-MEL-28 melanoma 57.4% | SK-MEL-2 melanoma 37.3% | EKVX NSCLC 55.7% | SN12C renal 45.1% | UO-31 renal 42.9% | TK-10 renal 63.2% | ACHN renal 43.2% | CAKI-1 renal 29.4% | A498 renal 15.2% | CCRF-CEM leukemia 21.6% | MOLT-4 leukemia 23.2%

CN1CCN(Cc2ccc(NC(=O)c3cncc(C#Cc4cncc5[nH]ncc45)c3)cc2C(F)(F)F)CC1
inactive: HCT-15 colon 10.6% | HT29 colon 11.1% | SNB-75 CNS 20% | SNB-19 CNS 45.5% | U251 CNS 25.1% | SK-MEL-5 melanoma 13.2% | EKVX NSCLC 26.3% | TK-10 renal 12.5%
active: PC-3 prostate 1.19% | UACC-62 melanoma -49.2% | LOX IMVI melanoma -90% | SK-MEL-28 melanoma -15.2% | SK-MEL-2 melanoma -52.4% | SN12C renal 8.48% | UO-31 renal -25% | ACHN renal -0.725% | CAKI-1 renal -52% | A498 renal -49.5% | CCRF-CEM leukemia 7.31% | MOLT-4 leukemia 3.77%

CC/C=C\C/C=C/C=C1/C(=O)C=C[C@@H]1C/C=C\CCCC(=O)OC
inactive: SNB-75 CNS 93.4% | SNB-19 CNS 62.3% | U251 CNS 28.7% | PC-3 prostate 30.2% | SK-MEL-5 melanoma 70.1% | SK-MEL-28 melanoma 36.7% | SK-MEL-2 melanoma 92.6% | EKVX NSCLC 99.4% | UO-31 renal 28.2% | TK-10 renal 31.6% | ACHN renal 14.1% | CAKI-1 renal 29.7% | A498 renal 109%
active: HCT-15 colon 4.13% | HT29 colon 2.21% | UACC-62 melanoma -6.19% | LOX IMVI melanoma -70% | SN12C renal -8.45% | CCRF-CEM leukemia 1.18% | MOLT-4 leukemia 5.5%

CCN1C(=O)N(CC)C2C1NN=c1s/c(=C\c3ccccc3Br)c(=O)n12 (stereo not given)
inactive: SNB-75 CNS 10.1% | SNB-19 CNS 26.8% | PC-3 prostate 23.2% | UACC-62 melanoma 24.5% | LOX IMVI melanoma 16.3% | SK-MEL-28 melanoma 57.4% | SK-MEL-2 melanoma 51.1% | EKVX NSCLC 47.7% | SN12C renal 24.8% | UO-31 renal 36.2% | TK-10 renal 70.9% | ACHN renal 26.1% | CAKI-1 renal 24.7% | CCRF-CEM leukemia 14.5% | MOLT-4 leukemia 15.2%
active: HCT-15 colon 8.51% | HT29 colon 4.72% | U251 CNS 5.61% | SK-MEL-5 melanoma -17.6% | A498 renal -1.67%

CC1(C)C2CC=C(/C=N/NC(=O)C3CCC(=O)N3)C1C2 (stereo not given)
inactive: HCT-15 colon 104% | HT29 colon 106% | SNB-75 CNS 91.6% | SNB-19 CNS 106% | U251 CNS 101% | PC-3 prostate 102% | SK-MEL-5 melanoma 101% | UACC-62 melanoma 99.2% | LOX IMVI melanoma 96.9% | SK-MEL-28 melanoma 108% | SK-MEL-2 melanoma 102% | EKVX NSCLC 105% | SN12C renal 104% | UO-31 renal 94.6% | TK-10 renal 97.2% | ACHN renal 102% | CAKI-1 renal 97.4% | A498 renal 102% | CCRF-CEM leukemia 104% | MOLT-4 leukemia 103%

Cc1cc(C(=O)Nc2cc(Nc3ncccc3-c3ncnc4nc[nH]c34)ccc2F)cc(C(F)(F)F)c1
active: UACC-62 melanoma -2.36% | LOX IMVI melanoma 1.22% | SK-MEL-2 melanoma 6.72% | A498 renal -26.9%
inactive: HCT-15 colon 60.1% | HT29 colon 20.8% | SNB-75 CNS 59.4% | SNB-19 CNS 74.4% | U251 CNS 57.3% | PC-3 prostate 72.2% | SK-MEL-5 melanoma 29.2% | SK-MEL-28 melanoma 10.3% | EKVX NSCLC 67.1% | SN12C renal 55.7% | UO-31 renal 94.1% | TK-10 renal 68% | ACHN renal 45.1% | CAKI-1 renal 15.4% | CCRF-CEM leukemia 62.3% | MOLT-4 leukemia 47.2%

COc1ccc2c(O)c(/C=C3\N=Nc4ccccc43)oc2c1C[C@H]1CCNC[C@H]1F
inactive: HCT-15 colon 33.6% | HT29 colon 19.3% | SNB-75 CNS 61.4% | SNB-19 CNS 67.7% | U251 CNS 65.4% | PC-3 prostate 40.8% | SK-MEL-5 melanoma 48.3% | UACC-62 melanoma 41.2% | LOX IMVI melanoma 35% | SK-MEL-28 melanoma 68.3% | SK-MEL-2 melanoma 83.1% | EKVX NSCLC 40% | SN12C renal 45.2% | UO-31 renal 45.3% | TK-10 renal 65.4% | ACHN renal 42.8% | CAKI-1 renal 31% | A498 renal 39.9% | CCRF-CEM leukemia 47.9% | MOLT-4 leukemia 24.2%

O=C1NC(=O)c2c1c1c3ccccc3[nH]c1c1oc3ccc(F)cc3c21
active: A498 renal -6.99%
inactive: HCT-15 colon 55.1% | HT29 colon 81.9% | SNB-75 CNS 41.3% | SNB-19 CNS 89.4% | U251 CNS 83.4% | PC-3 prostate 45% | SK-MEL-5 melanoma 53% | UACC-62 melanoma 46.1% | LOX IMVI melanoma 66% | SK-MEL-28 melanoma 90.6% | SK-MEL-2 melanoma 89.4% | EKVX NSCLC 56.4% | SN12C renal 74.6% | UO-31 renal 25% | TK-10 renal 70.6% | ACHN renal 43.2% | CAKI-1 renal 41.2% | CCRF-CEM leukemia 73.6% | MOLT-4 leukemia 76.2%

NC(CSC(c1ccccc1)(c1ccccc1)c1ccc2c(c1)OCO2)C(=O)O (stereo not given)
inactive: HCT-15 colon 25.4% | SNB-75 CNS 30.8% | SNB-19 CNS 37.7% | PC-3 prostate 18.7% | UACC-62 melanoma 25.4% | LOX IMVI melanoma 28.5% | SK-MEL-28 melanoma 47.4% | EKVX NSCLC 43.4% | SN12C renal 36.7% | UO-31 renal 53% | TK-10 renal 69.8% | ACHN renal 53% | CAKI-1 renal 37% | A498 renal 34.3%
active: HT29 colon -5.15% | U251 CNS -7.2% | SK-MEL-5 melanoma 8.31% | SK-MEL-2 melanoma -14.6% | CCRF-CEM leukemia -6.86% | MOLT-4 leukemia 7.18%

O=C(CSc1nc2ccc([N+](=O)[O-])cc2[nH]1)Nc1ccc(Br)cc1
inactive: HCT-15 colon 56.1% | HT29 colon 75.1% | SNB-75 CNS 61.6% | SNB-19 CNS 65.6% | U251 CNS 36.3% | PC-3 prostate 44.1% | SK-MEL-5 melanoma 26.3% | UACC-62 melanoma 20.8% | LOX IMVI melanoma 63.5% | SK-MEL-28 melanoma 54.5% | SK-MEL-2 melanoma 42.2% | EKVX NSCLC 50% | SN12C renal 46.1% | UO-31 renal 41% | TK-10 renal 94.5% | ACHN renal 52.6% | CAKI-1 renal 39.6% | A498 renal 30.9% | CCRF-CEM leukemia 39.1% | MOLT-4 leukemia 26.6%

COc1ccc(Nc2ncccc2NC(=O)c2cn(Cc3cccc(Oc4ccccc4)c3)nn2)cc1OC
inactive: HCT-15 colon 67.7% | HT29 colon 81.1% | SNB-75 CNS 76.2% | SNB-19 CNS 79.2% | U251 CNS 74.5% | PC-3 prostate 67.3% | SK-MEL-5 melanoma 45.1% | UACC-62 melanoma 57.5% | LOX IMVI melanoma 67% | SK-MEL-28 melanoma 83.4% | SK-MEL-2 melanoma 95.1% | EKVX NSCLC 68% | SN12C renal 81.1% | UO-31 renal 54.4% | TK-10 renal 96.5% | ACHN renal 93.9% | CAKI-1 renal 82% | A498 renal 69.6% | CCRF-CEM leukemia 74.7% | MOLT-4 leukemia 48.1%

O=C(Nc1cccc(NC(=O)C2CCCCC2)c1)c1ccccn1
inactive: HCT-15 colon 100% | HT29 colon 90.4% | SNB-75 CNS 87% | SNB-19 CNS 111% | U251 CNS 109% | PC-3 prostate 104% | SK-MEL-5 melanoma 99.7% | UACC-62 melanoma 96.8% | LOX IMVI melanoma 90.6% | SK-MEL-28 melanoma 103% | SK-MEL-2 melanoma 100% | EKVX NSCLC 92% | SN12C renal 102% | UO-31 renal 88.7% | TK-10 renal 112% | ACHN renal 103% | CAKI-1 renal 94.9% | A498 renal 96.1% | CCRF-CEM leukemia 106% | MOLT-4 leukemia 91.3%

O=C1NC(=Nc2ccc(O)cc2)S/C1=C\c1cccs1
active: SNB-75 CNS -12.7% | PC-3 prostate -1.89%
inactive: HCT-15 colon 20.9% | HT29 colon 89.7% | SNB-19 CNS 32.4% | U251 CNS 25.2% | SK-MEL-5 melanoma 47.8% | UACC-62 melanoma 46.1% | LOX IMVI melanoma 32.1% | SK-MEL-28 melanoma 75.6% | SK-MEL-2 melanoma 97.9% | EKVX NSCLC 38.8% | SN12C renal 46.1% | UO-31 renal 52.5% | TK-10 renal 69.3% | ACHN renal 30.3% | CAKI-1 renal 40.9% | A498 renal 15.9% | CCRF-CEM leukemia 11.9% | MOLT-4 leukemia 23.1%
